Data as given in PubChem BioAssay AID1347076 (National Center for Advancing Translational Sciences (NCATS), 2019).
In all, about 400,000 compounds went through this assay and about 13,000 (3.2%) were called active. Not shown: some 18% with an inconclusive outcome. The full list was thinned out, with actives kept by preference. A number with no mark means an inactive call. Calls come from the whole dose curve; as a rule, active = well fitted cell-killing curve with a large enough effect; inconclusive = small, poorly fitted or top-dose-only effect, or effect the other way; inactive = flat fitted curve, though single readings scatter.

Assay: qHTS assay for MDR1-selective chemotherapeutics: Primary screen using the drug-selected MDR subline cells KB-V1; note: nearly all actives have a fitted effect of over 60% in size
Details: KB-V1 MDR cells viability, CellTiter-Glo, 72 h; series mostly up to 46.1 µM; activity change, negative = cytotoxicity: at the top concentration
Description: A prime difficulty in effectively treating cancer is the development of cellular resistance to multiple structurally unrelated anticancer drugs, a phenomenon known as multidrug resistance (MDR). […] Numerous strategies to overcome P-gp-mediated MDR have been explored, including the design of drugs that evade recognition and efflux, and development of inhibitors to block efflux and restore drug accumulation. […] An alternative approach is to exploit resistance by identifying drugs that target MDR cells over the non-resistant parental cells from which they were selected. […] The development of MDR1-selective agents represents a new strategy for resolving multidrug resistance, as it remains a long-standing clinical challenge for cancer chemotherapy.
Our goal is to identify compounds that selectively kill P-gp-expressing MDR cells. We will identify MDR1-selective compounds by comparing toxicity of compounds in the screening library against parental, drug-naive (KB-3-1) adenocarcinoma cells as well as their drug-selected MDR sub-line (KB-V1). The differential toxicity of compounds against these two cell lines will be used to identify MDR1-selective compounds, whose cytotoxicity is potentiated, rather than diminished, by P-gp expression. This assay will be utilized to conduct a quantitative high-throughput screen (qHTS) in collaboration with the NIH Chemical Genomics Center to identify selective agents, and probe hits arising from the screen will be validated using secondary assays and characterized through a well-established follow-up research program. This screen was run against the entire NCGC library collection of about 400,000 compounds.
NIH Molecular Libraries Probe Production Network [MLPCN]
NIH Chemical Genomics Center [NCGC]
PI: Michael Gottesman, National Cancer Institute, NIH
Briefly, 5 microL of media containing either KB-V1 cells (columns 1-2, 4-48) are dispensed into Greiner white, treated solid-bottom 1536-well assay plates (media-only control is added to column 3). Compounds are then transferred via Kalypsys pin tool equipped with 1536-pin array (10 nL slotted pins, V&P Scientific, San Diego, CA). Following addition of compound, the plates are incubated at 37 degrees C for 72 hours. CellTiter-Glo (2.5 µL/well) is then added, and the plates are read in a ViewLux reader (Perkin-Elmer, clear luminescence filter, 1 second exposure, 1x binning) following a 10 minute incubation. All cells are dispensed in DMEM phenol-red free media containing 10% FBS.
Library plates were screened starting from the lowest and proceeding to the highest concentration. Vehicle-only plates, with DMSO being pin-transferred to columns 5-48, will be inserted uniformly at the beginning and the end of each library in order to monitor and record any shifts in the background, which can be affected by reagent dispensers or loss in enzyme activity over time. Screening data will be corrected, normalized, and concentration-effect relationships will be derived by using publicly-available NCGC, NCATS curve fitting algorithms (http://ncgc.nih.gov/pub/openhts).
% is set by controls: 0 for no effect and ±100 for the full control effect; potency is the fitted concentration of half-maximal effect.

Structure (SMILES) | activity change, negative = cytotoxicity [%] | Potency
O=C(Cn1nnc(-c2ccccc2)n1)NC(=O)NC1CCCC1 | -1.79 | 
CCCNC(=O)C1(C)CCCN(C(=O)c2cccc(OC(C)=O)c2C)C1 (stereo not given) | 3.99 | 
O=C(O)C1CCCCC1C(=O)Nc1ccc(Cl)cc1 (stereo not given) | 15 | 
Cc1ccccc1NC(=O)Cc1nc(COC(=O)C(C)(C)Oc2ccc(Cl)cc2)cs1 | 9.47 | 
Cc1nn(-c2ccccc2)c(Cl)c1/C=N/NC(=O)c1nn(C)cc1[N+](=O)[O-] | -21.2 | 
CC(C)CC1C(=O)N(Cc2cn(CC3CCCCC3)nn2)CCS(=O)(=O)N1Cc1ccc(-c2ccc(Cl)cc2)cc1 (stereo not given) | -22.9 | 
COc1ccc(C)cc1S(=O)(=O)N1CCN(S(=O)(=O)c2cc(C(=O)O)ccc2C)CC1 | -2.45 | 
Clc1ccc(CN2CCCCCC2)cc1Cl | -11.5 | 
CC1(C(=O)NS(=O)(=O)Cc2cccc(Cl)c2)CCN1C(=O)Cc1ccc(Cl)cc1Cl (stereo not given) | 3.11 | 
CCN(CC)CCNc1ncnc2c1cnn2-c1cc(Cl)ccc1C | -1.34 | 
COc1ccc(NC(=O)C2(C)Cc3c(-c4cccc(NC(C)=O)c4)ccnc3O2)cc1 (stereo not given) | 0 | 
CC1(c2cccc(N)c2)OCCO1 | 14.4 | 
CN1C(=O)C(CC(N)=O)N(NC(=O)c2ccc(Cl)cc2)C1=S (stereo not given) | 1.63 | 
O=c1[nH]c(CN2CCOCC2)nc2cc(Cl)ccc12 | -7.03 | 
O=C(Nc1ccccc1)c1ccc(NC(=O)c2cccs2)cc1 | 0 | 
FC(F)(F)c1cccc(NC(=S)Nc2cccc(Cl)c2)c1 | -18.3 | 
CCS(=O)(=O)N1Cc2ccccc2CC1C(=O)Nc1ccc(OC)cc1OC (stereo not given) | 3.09 | 
COC(=O)c1sccc1NC(=O)c1csc2c1CCCC2 |  | 14.6 µM (active)
CC(C)c1ccc(NC(=O)c2cc(S(=O)(=O)N3CCc4ccccc4C3)ccc2F)cc1 | -14.2 | 
Cc1cccc(C(=O)NCC(=O)OCC(=O)N2CC3(C)CC2CC(C)(C)C3)c1 (stereo not given) | -5.3 | 
CN(C)C1=C2C=CC=CC2/C(=C2/C=Cc3ccccc32)C=C1 (stereo not given) | 6.11 | 
O=C(CN1C(=O)NC(Cc2ccccc2)(Cc2ccccc2)C1=O)NCC1CCCCC1 |  | 20.6 µM (active)
c1ccc(CCN2CN=C(Nc3nc4ccccc4o3)NC2)cc1 |  | 13 µM (active)
COc1cc2nc(NCC(C)c3ccccc3)n3nc(-c4ccccc4)nc3c2cc1OC (stereo not given) | -3.41 | 
Cc1ccc(S(=O)(=O)Oc2ccc(/C=N/NC(=O)c3ccncc3)cc2)cc1 | -2.26 | 

Structure (SMILES) | activity change, negative = cytotoxicity [%] | Potency
CCOc1cc(-c2nc3cc(C)ccn3c2NCC2CCCO2)ccc1O (stereo not given) |  | 2.59 µM (active)
CN(C(=O)CSc1nnnn1-c1ccccc1)C1CCCCC1 | -7.24 | 
O=C(Nc1ccc(F)cc1F)c1cnn(-c2ccc(F)cc2)c1-n1cccc1 | -13.2 | 
Cc1ccccc1CN1C(=O)CSCC1(C)C(=O)Nc1c(C)cccc1C (stereo not given) | -18 | 
O=C(NCc1ccccc1)C1c2ccccc2OCC(=O)N1C1CC1 (stereo not given) | 10.6 | 
Cc1cc2c3ccccc3[nH]c(=O)n2n1 | 15.2 | 
COc1cc(C(O)c2nc(-c3cccc(C(=O)O)c3)cs2)ccc1F (stereo not given) | 0 | 
N#Cc1ccc(Oc2ccc(C(F)(F)F)cc2NC(=O)c2ccc(F)cc2)cc1 | 14.9 | 
CC(C)(C)C(=O)Nc1ccc(-c2cn3cccnc3n2)cc1 | 1.27 | 
CCCCC(=O)N(C)c1c(CC)nc2c(OCc3ccc(Cl)cc3Cl)cccn12 |  | 16.4 µM (active)
Cc1nnc(SCC(=O)N2CCN(c3ccccc3)CC2)n1-c1ccccc1 | -5.39 | 
Cc1ccc(S(=O)(=O)Cc2cc(-c3ccc(Cl)cc3)no2)cc1 | -17.3 | 
O=S(=O)(c1cccs1)N1CCN(Cc2ccccc2)CC1 |  | 16.4 µM (active)
C=CCn1c(C)cc(C2=NNC(=NCC)SC2)c1C | 0 | 
CC(=O)c1ccc(NC(=O)c2ccc3c(Cl)c4c(nc3c2)CCCC4)cc1 |  | 16.4 µM (active)
COc1cc(S(=O)(=O)N(Cc2cccs2)C2CC2)ccc1-n1cnnn1 |  | 4.61 µM (active)
C=CCc1ccc(OCCOc2cccc(/C=N/n3cnnc3)c2)c(OC)c1 | -18.5 | 
Cc1ccc(-c2csc3nnc(SCC(=O)NCc4ccco4)n23)cc1 |  | 9.2 µM (active)
CSc1ncnc2c1ncn2CCCNCC1CCCCC1 | -20.3 | 
CC1=C(C(=O)N2CCOCC2)CC(CC(=O)NCC2CCCCC2)C(=O)N1Cc1ccc(F)cc1 (stereo not given) | 7.51 | 
O=C1c2ccccc2C(=O)N1CCCCCCN1C(=O)c2ccccc2C1=O | -1.54 | 
CC(C)C1CC2=C(C(=O)OC(C)(C)O2)C(c2ccc(F)cc2)O1 (stereo not given) | 5.18 | 
Cc1nn(Cc2ccc(C(=O)N3N=C(C(F)F)CC3(O)C(F)F)cc2)c(C)c1[N+](=O)[O-] (stereo not given) |  | 8.2 µM (active)
O=S(=O)(ON(c1ccccc1)S(=O)(=O)c1ccccc1)c1ccccc1 |  | 23.1 µM (active)
CCC(C)C(CO)NC(=O)/C=C/[C@H]1O[C@@H](n2cnc3c(NC(=O)c4ccccc4)ncnc32)[C@H](O)[C@@H]1O (stereo not given in full) | 0 | 
